Measurements reported in paper PMC4336329 (PLoS ONE, 2015).
Among all 310,000 compounds or so, about 14,000 (4.5%) showed an effect of 50% or more. The effect is printed as a negative number. Shown is part of a subset that was picked to be rich in strong results.

target: human ether-à-go-go-related gene (hERG) potassium channel (human, UniProt Q12809); experiment: primary screen, population patch clamp on CHO cells stably expressing hERG; higher = less effect of the substance
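Note: peak tail current of the secondary pulse compared with the same well before compound.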

human ether-à-go-go-related gene (hERG) potassium channel, sequence (Q12809 whole entry, looked up): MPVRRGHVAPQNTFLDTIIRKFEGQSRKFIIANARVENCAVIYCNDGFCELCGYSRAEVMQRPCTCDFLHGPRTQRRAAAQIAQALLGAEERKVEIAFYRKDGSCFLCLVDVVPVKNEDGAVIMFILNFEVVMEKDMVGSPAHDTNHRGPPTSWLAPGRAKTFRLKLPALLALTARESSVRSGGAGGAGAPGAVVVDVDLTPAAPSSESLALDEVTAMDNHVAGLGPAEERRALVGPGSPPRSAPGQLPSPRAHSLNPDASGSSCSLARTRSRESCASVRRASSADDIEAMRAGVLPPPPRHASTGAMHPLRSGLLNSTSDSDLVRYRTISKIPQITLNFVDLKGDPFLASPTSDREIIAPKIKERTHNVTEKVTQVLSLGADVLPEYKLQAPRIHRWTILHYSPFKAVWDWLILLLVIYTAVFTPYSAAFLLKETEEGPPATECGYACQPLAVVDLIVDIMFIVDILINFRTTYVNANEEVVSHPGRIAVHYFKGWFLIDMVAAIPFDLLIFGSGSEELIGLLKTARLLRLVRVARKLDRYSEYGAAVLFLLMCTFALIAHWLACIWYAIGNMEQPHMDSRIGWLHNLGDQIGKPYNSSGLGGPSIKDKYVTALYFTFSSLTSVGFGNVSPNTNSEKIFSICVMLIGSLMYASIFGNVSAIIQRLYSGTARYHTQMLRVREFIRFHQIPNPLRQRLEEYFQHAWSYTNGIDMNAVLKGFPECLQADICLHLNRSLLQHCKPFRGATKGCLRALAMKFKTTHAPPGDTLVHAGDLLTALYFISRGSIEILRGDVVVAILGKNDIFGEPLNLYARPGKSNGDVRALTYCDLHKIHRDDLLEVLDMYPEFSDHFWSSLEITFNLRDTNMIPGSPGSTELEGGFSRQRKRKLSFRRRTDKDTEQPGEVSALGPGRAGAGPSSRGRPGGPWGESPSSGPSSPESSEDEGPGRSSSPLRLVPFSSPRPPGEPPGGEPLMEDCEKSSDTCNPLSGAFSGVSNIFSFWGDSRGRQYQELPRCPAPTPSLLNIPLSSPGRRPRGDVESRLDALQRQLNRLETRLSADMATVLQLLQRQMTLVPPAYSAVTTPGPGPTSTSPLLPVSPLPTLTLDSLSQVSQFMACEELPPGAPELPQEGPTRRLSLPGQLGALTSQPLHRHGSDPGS

Compound | hERG current change (%, negative = inhibition) at 10uM [%]
Cc1cccc(Cn2c(C(=O)OC(C)C)cc3c2ccn3C)c1 | 6.07
COc1ccc(CN(C)CC2CCCN(CCc3ccccc3C)C2)cc1O (centres unmarked) | -53.8
O=C([C@H](O)c1ccccc1)N1CCC[C@H]1CO | 8.33
O=S(=O)(c1ccccc1)N(CC1CO1)c1cc(Cl)ccc1Cl (centres unmarked) | 14.2
Cc1cccc(N2CCN(CC(O)COc3ccc(Cl)cc3)CC2)c1 (centres unmarked) | -41.3
Cc1cccc(CN2CCN(CC(=O)NCCCN3CCN(c4ccc(F)cc4)CC3)C2=O)c1 | -69.8
O=C(CN1CCN(S(=O)(=O)c2ccc(Br)cc2)CC1)Nc1ccc(F)cc1F | -73.5
O=C1C2CCCCN2C(=O)N1CCN1CCN(c2ccc([N+](=O)[O-])cc2)CC1 (centres unmarked) | -71.5
O=C(O)C(=O)O.O=[N+]([O-])c1cc2c(cc1CNCCc1ccc3c(c1)OCO3)OCO2 | -61.5
O=C(CNC(=O)c1ccco1)NCC(=O)OCc1ccc(C(=O)Oc2ccc(Cl)cc2)cc1 | 9.73
CC(C(=O)Nc1ccc(OCc2ccccc2)cc1)N1CCCC1 (centres unmarked) | -21.6
CC(=O)c1ccc(N2CCN(c3ccc(S(=O)(=O)NCCCN(C)C)cc3[N+](=O)[O-])CC2)cc1 | -18.1
O=C(CN1CCCCC1)N/N=C/c1ccccc1OCc1ccccc1 | -30.2
O=C(CCC1N=C2c3ccccc3N=C(SCC(=O)NCC3CCCO3)N2C1=O)NCc1ccc(F)cc1 (centres unmarked) | 2.89
CCOC(=O)CN(C(=O)CSc1nnc(-c2ccc(OC)c(OC)c2)o1)c1ccc(F)cc1 | -49.6
N#Cc1cc([N+](=O)[O-])ccc1N1CCCC1 | -38
O=C(NCC(c1cccs1)N1CCOCC1)c1cc(-c2ccccn2)nc2ccccc12 (centres unmarked) | -23
COc1cc(Br)c(-c2sc(Nc3ccccc3)n[n+]2-c2ccc(F)cc2)cc1OC.[Cl-] | -37.1
NC(=O)Cn1c(=O)n(C2CCCCC2)c(=O)c2c3c(sc21)CCCCC3 | -6.3
COc1ccccc1N1CCN(Cc2nc(N)nc(Nc3ccccc3)n2)CC1 | -69.6
NC(=O)c1ccc(-n2nnnc2SCC(=O)Nc2ccccc2-c2ccccc2)cc1 | -58.1
CCOC(=O)C1CCN(C(=O)CN2C(=O)CSc3ccc(S(=O)(=O)N4CCOCC4)cc32)CC1 | -22.6

Compound | hERG current change (%, negative = inhibition) at 10uM [%]
CCCN1CCC(NC(=S)Nc2ccc(S(N)(=O)=O)cc2)CC1 | 10.7
CCCn1c(N2CCN(CC(=O)NCc3cccs3)CC2)nc2ccccc21 | -74.7
CCOc1ccc2oc(C(=O)NCC3CCCO3)c(C)c2c1 (centres unmarked) | 11
COc1cccc(C(C2C(=O)CC(C)(C)CC2=O)C2C(=O)CC(C)(C)CC2=O)c1 | 21.2
CS(=O)(=O)N1CCN(C(=O)c2cc(-c3ccncc3)nc3ccc(Cl)cc23)CC1 | -12.8
C/C(=N/NC(=O)c1ccc2c(c1)OCO2)c1ccc(NC(=O)c2ccc(F)cc2)cc1 | 9.33
CCC(C)[C@H](NC(=O)[C@H](Cc1ccccc1)n1c(=O)[nH]c2ccccc2c1=O)C(=O)NCC1CCC(C(=O)O)CC1 (some centres unmarked) | 20.4
O=C(Oc1c(Br)cc([N+](=O)[O-])cc1Br)c1cccnc1 | 16.7
CCc1nnc(NC(=O)C2CCCN2C(=O)Nc2ccc(Cl)cc2)s1 (centres unmarked) | 1.86
Cc1ccc(CS(=O)(=O)c2ccc(C(=O)N3CCN(c4ccccn4)CC3)cc2[N+](=O)[O-])cc1 | -43.9
Cc1nc2sccn2c(=O)c1S(=O)(=O)NCCc1ccccc1 | -21.5
Cc1ccc(CSc2nnc3ccc(-c4ccncc4)nn23)cc1 | -42.4
COC(=O)C1=C(c2c(C)noc2C)C[C@@H]2CC[C@H]1N2C(=O)N1CCCCC1 | 17.1
CN(C)CCCNc1c2ccccc2nc2ccccc12 | -28.8
Cc1cccc(C(=O)NC2CCN(S(=O)(=O)c3ccccc3)CC2)c1 | 3.41
Cc1ccc(S(=O)(=O)Nc2ccc3c(c2)nc(CCN2CCCCC2)n3C)cc1 | -63.6
CCC(=O)/C=C1\Sc2ccccc2N1CC | -3.72
C=CCN1CC2(c3ccccc3)CN(CC=C)CC(c3ccccc3)(C1)C2=O | -19.3
CCOC(=O)C1CCN(S(=O)(=O)c2ccc(OC)c(Cl)c2)CC1 | 9.79
CC(=O)C(Sc1nc(N(C)C)nc(N(C)C)n1)C(=O)Nc1ccccc1 (centres unmarked) | -3.04
CC(C)(C)n1nc2c(c1NC(=O)COc1ccc(Cl)cc1)CS(=O)(=O)C2 | -46.5
N#Cc1ccc(C23CC4(C2)[C@H](CN(P(=O)(c2ccccc2)c2ccccc2)[C@@H]4c2ccccc2)C3c2ccc(Cl)nc2)cc1 (some centres unmarked) | -8
